PMC5540273 (PLoS ONE, 2017)

Legend:
Settings in all cases: concentration: 1 μM, replicates: in singlicate; n = 1
DYRK1B = system: DYRK1B
DYRK2 = system: DYRK2
EGFR = system: EGFR
EIF2AK1 = system: EIF2AK1
EPHA1 = system: EPHA1
EPHA2 = system: EPHA2
EPHA3 = system: EPHA3
EPHA4 = system: EPHA4
EPHA5 = system: EPHA5
EPHA6 = system: EPHA6
EPHA7 = system: EPHA7
EPHA8 = system: EPHA8
EPHB1 = system: EPHB1
EPHB2 = system: EPHB2
EPHB3 = system: EPHB3
EPHB4 = system: EPHB4
EPHB6 = system: EPHB6
ERBB2 = system: ERBB2
ERBB3 = system: ERBB3
ERBB4 = system: ERBB4
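Also: KINOMEscan kinase panel screen.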

With `N#CC1(c2cccc(C(=O)Nc3cccc(Oc4ccc5nc(NC(=O)C6CC6)sc5n4)c3)c2)CC1` the “%Inh” value (DYRK1B) was 1%, the “%Inh” value (DYRK2) was 0% and the “%Inh” value (EGFR) was 36%. The “%Inh” value (EIF2AK1) was 0%, the “%Inh” value (EPHA1) was 76% and the “%Inh” value (EPHA2) was 97.1%. The “%Inh” value (EPHA3) was 50%, the “%Inh” value (EPHA4) was 81% and the “%Inh” value (EPHA5) was 89%. The “%Inh” value (EPHA6) was 91.3%, the “%Inh” value (EPHA7) was 0% and the “%Inh” value (EPHA8) was 98.9%. For the same molecule, the “%Inh” value (EPHB1) was 95.8%, the “%Inh” value (EPHB2) was 100% and the “%Inh” value (EPHB3) was 50%. The “%Inh” value (EPHB4) was 95.9%, the “%Inh” value (EPHB6) was 99.5% and the “%Inh” value (ERBB2) was 22%. The “%Inh” value (ERBB3) was 0% and the “%Inh” value (ERBB4) was 0%.

`CC(C)c1nc(-c2cccc(NS(=O)(=O)c3c(F)cccc3F)c2)c(-c2ccnc(Nc3ccc(N4CCOCC4)nc3)n2)s1.Cl` [GSK1723980] was tested, and the “%Inh” value (DYRK1B) was 0%, the “%Inh” value (DYRK2) was 18% and the “%Inh” value (EGFR) was 99.1%. The “%Inh” value (EIF2AK1) was 66%, the “%Inh” value (EPHA1) was 97.7% and the “%Inh” value (EPHA2) was 0%. The “%Inh” value (EPHA3) was 18%, the “%Inh” value (EPHA4) was 27% and the “%Inh” value (EPHA5) was 0%. The “%Inh” value (EPHA6) was 77%, the “%Inh” value (EPHA7) was 0% and the “%Inh” value (EPHA8) was 93%. For the same molecule, the “%Inh” value (EPHB1) was 24%, the “%Inh” value (EPHB2) was 0% and the “%Inh” value (EPHB3) was 0%. The “%Inh” value (EPHB4) was 0%, the “%Inh” value (EPHB6) was 97.4% and the “%Inh” value (ERBB2) was 86%. For the same molecule, the “%Inh” value (ERBB3) was 97.8% and the “%Inh” value (ERBB4) was 95%.

In the case of `CNc1nccc(-c2ccc3c(N)n[nH]c3c2)n1` [GSK2206003], the “%Inh” value (DYRK1B) is reported as 99.1%, the “%Inh” value (DYRK2) is reported as 90% and the “%Inh” value (EGFR) is reported as 25%. The “%Inh” value (EIF2AK1) was 0%, the “%Inh” value (EPHA1) was 11% and the “%Inh” value (EPHA2) was 0%. For the same molecule, the “%Inh” value (EPHA3) was 12%, the “%Inh” value (EPHA4) was 7% and the “%Inh” value (EPHA5) was 0%. For the same molecule, the “%Inh” value (EPHA6) was 0%, the “%Inh” value (EPHA7) was 9% and the “%Inh” value (EPHA8) was 18%. For the same molecule, the “%Inh” value (EPHB1) was 5%, the “%Inh” value (EPHB2) was 0% and the “%Inh” value (EPHB3) was 5%. For the same molecule, the “%Inh” value (EPHB4) was 2%, the “%Inh” value (EPHB6) was 11% and the “%Inh” value (ERBB2) was 50%. For the same molecule, the “%Inh” value (ERBB3) was 8% and the “%Inh” value (ERBB4) was 31%.

`CCn1c(-c2nonc2N)nc2c(-c3ccccc3)ncc(OCCCN)c21.O=C(O)C(F)(F)F.O=C(O)C(F)(F)F` [GSK260205] was tested, and the “%Inh” value (DYRK1B) was 0%, the “%Inh” value (DYRK2) was 14% and the “%Inh” value (EGFR) was 56%. The “%Inh” value (EIF2AK1) was 90.8%, the “%Inh” value (EPHA1) was 24% and the “%Inh” value (EPHA2) was 0%. For the same molecule, the “%Inh” value (EPHA3) was 12%, the “%Inh” value (EPHA4) was 0% and the “%Inh” value (EPHA5) was 0%. For the same molecule, the “%Inh” value (EPHA6) was 0%, the “%Inh” value (EPHA7) was 6% and the “%Inh” value (EPHA8) was 10%. The “%Inh” value (EPHB1) was 0%, the “%Inh” value (EPHB2) was 0% and the “%Inh” value (EPHB3) was 0%. The “%Inh” value (EPHB4) was 7%, the “%Inh” value (EPHB6) was 0% and the “%Inh” value (ERBB2) was 89%. The “%Inh” value (ERBB3) was 0% and the “%Inh” value (ERBB4) was 41%.

In the case of `COc1cc(Nc2ccnc3cc(-c4ccncc4)ccc23)cc(OC)c1OC.Cl` [GW494610], the “%Inh” value (DYRK1B) is reported as 0%, the “%Inh” value (DYRK2) is reported as 4% and the “%Inh” value (EGFR) is reported as 58%. The “%Inh” value (EIF2AK1) was 0%, the “%Inh” value (EPHA1) was 96.9% and the “%Inh” value (EPHA2) was 83%. The “%Inh” value (EPHA3) was 48%, the “%Inh” value (EPHA4) was 48% and the “%Inh” value (EPHA5) was 37%. For the same molecule, the “%Inh” value (EPHA6) was 0%, the “%Inh” value (EPHA7) was 0% and the “%Inh” value (EPHA8) was 99.2%. For the same molecule, the “%Inh” value (EPHB1) was 74%, the “%Inh” value (EPHB2) was 57% and the “%Inh” value (EPHB3) was 0%. For the same molecule, the “%Inh” value (EPHB4) was 50%, the “%Inh” value (EPHB6) was 98% and the “%Inh” value (ERBB2) was 49%. For the same molecule, the “%Inh” value (ERBB3) was 50% and the “%Inh” value (ERBB4) was 5%.

`CN1CCN(Cc2ccc(NC(=O)Nc3ccc(N(C)c4ccnc(Nc5ccc(CS(C)(=O)=O)cc5)n4)cc3)cc2)CC1.Cl` [GW827654] was tested, and the “%Inh” value (DYRK1B) was 3%, the “%Inh” value (DYRK2) was 32% and the “%Inh” value (EGFR) was 0%. For the same molecule, the “%Inh” value (EIF2AK1) was 0%, the “%Inh” value (EPHA1) was 33% and the “%Inh” value (EPHA2) was 29%. The “%Inh” value (EPHA3) was 49%, the “%Inh” value (EPHA4) was 0% and the “%Inh” value (EPHA5) was 5%. The “%Inh” value (EPHA6) was 2%, the “%Inh” value (EPHA7) was 10% and the “%Inh” value (EPHA8) was 77%. For the same molecule, the “%Inh” value (EPHB1) was 11%, the “%Inh” value (EPHB2) was 28% and the “%Inh” value (EPHB3) was 0%. The “%Inh” value (EPHB4) was 0%, the “%Inh” value (EPHB6) was 94.5% and the “%Inh” value (ERBB2) was 48%. For the same molecule, the “%Inh” value (ERBB3) was 45% and the “%Inh” value (ERBB4) was 33%.

For `COc1cccc2c(-c3ccncc3)c(-c3ccc(F)cc3)nn12` [GW468513], the “%Inh” value (DYRK1B) was 0%, the “%Inh” value (DYRK2) was 0% and the “%Inh” value (EGFR) was 71%. The “%Inh” value (EIF2AK1) was 0%, the “%Inh” value (EPHA1) was 5% and the “%Inh” value (EPHA2) was 17%. The “%Inh” value (EPHA3) was 0%, the “%Inh” value (EPHA4) was 18% and the “%Inh” value (EPHA5) was 0%. The “%Inh” value (EPHA6) was 41%, the “%Inh” value (EPHA7) was 0% and the “%Inh” value (EPHA8) was 3%. The “%Inh” value (EPHB1) was 6%, the “%Inh” value (EPHB2) was 0% and the “%Inh” value (EPHB3) was 38%. For the same molecule, the “%Inh” value (EPHB4) was 13%, the “%Inh” value (EPHB6) was 37% and the “%Inh” value (ERBB2) was 50%. The “%Inh” value (ERBB3) was 21% and the “%Inh” value (ERBB4) was 68%.

In the case of `CCn1cnc2c(NCc3ccccc3)ncnc21` [SKF-96418], the “%Inh” value (DYRK1B) is reported as 37%, the “%Inh” value (DYRK2) is reported as 15% and the “%Inh” value (EGFR) is reported as 0%. For the same molecule, the “%Inh” value (EIF2AK1) was 0%, the “%Inh” value (EPHA1) was 0% and the “%Inh” value (EPHA2) was 0%. The “%Inh” value (EPHA3) was 0%, the “%Inh” value (EPHA4) was 7% and the “%Inh” value (EPHA5) was 0%. For the same molecule, the “%Inh” value (EPHA6) was 0%, the “%Inh” value (EPHA7) was 0% and the “%Inh” value (EPHA8) was 0%. The “%Inh” value (EPHB1) was 0%, the “%Inh” value (EPHB2) was 0% and the “%Inh” value (EPHB3) was 0%. For the same molecule, the “%Inh” value (EPHB4) was 0%, the “%Inh” value (EPHB6) was 0% and the “%Inh” value (ERBB2) was 24%. The “%Inh” value (ERBB3) was 28% and the “%Inh” value (ERBB4) was 4%.

In the case of `O=C(Nc1c(F)cccc1F)c1cc(C(=O)c2ccccc2F)c[nH]1` [GSK1326180], the “%Inh” value (DYRK1B) is reported as 17%, the “%Inh” value (DYRK2) is reported as 12% and the “%Inh” value (EGFR) is reported as 26%. For the same molecule, the “%Inh” value (EIF2AK1) was 0%, the “%Inh” value (EPHA1) was 0% and the “%Inh” value (EPHA2) was 11%. For the same molecule, the “%Inh” value (EPHA3) was 0%, the “%Inh” value (EPHA4) was 9% and the “%Inh” value (EPHA5) was 0%. The “%Inh” value (EPHA6) was 2%, the “%Inh” value (EPHA7) was 0% and the “%Inh” value (EPHA8) was 0%. For the same molecule, the “%Inh” value (EPHB1) was 4%, the “%Inh” value (EPHB2) was 0% and the “%Inh” value (EPHB3) was 6%. For the same molecule, the “%Inh” value (EPHB4) was 0%, the “%Inh” value (EPHB6) was 0% and the “%Inh” value (ERBB2) was 35%. The “%Inh” value (ERBB3) was 20% and the “%Inh” value (ERBB4) was 0%.

`Fc1cc(Cl)ccc1Nc1ccnc2cc(-c3ccc(CN4CCOCC4)o3)ccc12` [GW560109] was tested, and the “%Inh” value (DYRK1B) was 7%, the “%Inh” value (DYRK2) was 13% and the “%Inh” value (EGFR) was 71%. For the same molecule, the “%Inh” value (EIF2AK1) was 10%, the “%Inh” value (EPHA1) was 94.5% and the “%Inh” value (EPHA2) was 34%. The “%Inh” value (EPHA3) was 32%, the “%Inh” value (EPHA4) was 41% and the “%Inh” value (EPHA5) was 0%. For the same molecule, the “%Inh” value (EPHA6) was 65%, the “%Inh” value (EPHA7) was 59% and the “%Inh” value (EPHA8) was 90.2%. For the same molecule, the “%Inh” value (EPHB1) was 50%, the “%Inh” value (EPHB2) was 44% and the “%Inh” value (EPHB3) was 15%. The “%Inh” value (EPHB4) was 55%, the “%Inh” value (EPHB6) was 91.7% and the “%Inh” value (ERBB2) was 34%. The “%Inh” value (ERBB3) was 80% and the “%Inh” value (ERBB4) was 25%.
